These results are taken from PubChem BioAssay (NCATS).

Records with an inconclusive call do not appear. Active and inactive are the calls of the source. Unless noted, calls come from the whole dose curve; as a rule, active = well fitted curve in the direction sought with a large enough effect; inconclusive = small, poorly fitted or top-dose-only effect, or another doubt; inactive = no such curve, though single readings can be large; an effect the other way counts as inactive or inconclusive.

The nature of assay [1]: AP1 Signaling Pathway (AID 357; active = well fitted curve in either direction with a large enough effect, not every such curve was filed as active;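 note: ME-180 reporter cells stimulated with EGF at its EC50 level; % is set by controls: 0 for no effect and ±100 for the full control effect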). The procedure, abridged: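 In this screen, ME-180 cells in Opti-MEM with 0.5% dialyzed FBS received EC50 EGF and compound titrations for 5 h. AP-1 reporter beta-lactamase was detected via CCF4 ratio, giving AC50 for positive and negative modulators.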
The target in assay [2] is Cytochrome P450 1A2 (Homo sapiens) (UniProt P05177). Put plainly: p450-cyp1a2 (AID 410; calls by dose curve;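 note: -100% = full effect of reference inhibitor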). The method in brief: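 20nM CYP1A2, 100uM Luciferin-ME (=Km), 100mM KPO4; cpd 10 min RT; +NADPH regen, 60 min RT; stop/detect 20 min; luminescence. Normalized to furafylline 57 uM = full inhibition.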
Assay [3] is described as follows: NFAT Signaling Pathway (AID 444; active = well fitted curve in either direction with a large enough effect, not every such curve was filed as active;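 note: carbachol stimulus at about its EC50 of 1 µM final; % is set by controls: 0 for no effect and ±100 for the full control effect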). The settings on record: Jurkat NFAT-bla M1, carbachol, beta-lactamase ratio, 5 h; at 17.2 µM (top of the series) unless noted. The procedure, abridged:
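Jurkat cells with NFAT-driven β-lactamase reporter and co-expressed M1 receptor, stimulated with carbachol (final 1 uM, ~EC50), compound titration, 5 h at 37 °C. CCF4 loaded 1 h at RT; 460/530 nm ratio gave %activity and AC50.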

The nature of assay [4]: Stat Signaling Pathway (AID 446; active = well fitted curve in either direction with a large enough effect, not every such curve was filed as active;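 note: ME-180 cervical cancer cells given 40 pM IL-6 alongside compound; SIE-controlled beta-lactamase reporter measured as 460/530 nm FRET emission ratio; % is set by controls: 0 for no effect and ±100 for the full control effect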). The procedure, abridged: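 Compound effects on IL-6-induced STAT reporter activity were measured in ME-180 cells. After overnight culture, cells were co-treated with 40 pM IL-6 for 5 hrs before beta-lactamase substrate loading at room temperature.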
For assay [5], the target named is Mitogen-activated protein kinase 10 (Mus musculus) (UniProt Q61831). In words: JNK3 AlphaScreen Assay (AID 530; active = well fitted curve in either direction with a large enough effect, not every such curve was filed as active;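 note: kinase came from lysate of stimulated human HepG2 cells; signal reports phosphorylation of biotinylated GST-cJun 1-79 at Ser73 with 10 µM ATP; % is set by controls: 0 for no effect and ±100 for the full control effect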). The procedure, abridged: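 HepG2 lysate (IL-1b/TNFa pre-activated) + biotin-GST-cJun 1-79 + anti-pSer73 cJun; cpd titration, 15 min RT; ATP 10 uM start; Tris pH 7.6, MgCl2, DTT, vanadate; beads in EDTA buffer; AlphaScreen.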
Assay [6] addresses 3',5'-cyclic-AMP phosphodiesterase 4B (Homo sapiens) (UniProt Q07343). In words: qHTS Assay for Inhibitors of PDE-IV (AID 607; active = well fitted activation curve with a large enough effect in the main read-out, with a control signal flat, not every such curve was filed as active; note: % of control where 0% means no effect). The method in brief: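 ACTOne HEK293 cells carry a modified cAMP-gated CNG channel and express endogenous PDE4; plated 1000 cells/well, compounds up to 22.9 uM final. Membrane-potential dye fluorescence (ex 535/em 590) was read; parental cells received 10 uM forskolin + 100 uM RO 20-1724.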
In general terms: In qHTS, concentration-response curves come from the screen itself.

The nature of assay [7]: qHTS Assay for Lipid Storage Modulators (AID 1519; calls by dose curve). The settings on record: Drosophila S3 cells, BODIPY lipid droplet/cell ratio, laser cytometry, cells loaded with oleic acid; for activity change, negative = inhibition: at 25.7 µM (top of the series). The procedure, abridged:
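Cells seeded at 5,000 per well were treated with compounds over a concentration series and loaded with oleic acid (400 uM, as added). Lipid droplet fluorescence (488 nm excitation, 500-530 nm channel) was read by laser-scanning cytometry and normalized to 20 uM Triacsin C.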

The target of assay [8] is Ubiquitin carboxyl-terminal hydrolase 1 (Homo sapiens) (UniProt O94782). In words: Inhibitors of USP1/UAF1: Pilot qHTS (AID 504865).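 Note: rhodamine fluorescence freed from ubiquitin-rhodamine substrate followed over time; top concentration of the series differs between compounds; % is set by controls: 0 for no effect and ±100 for the full control effect; nearly all actives have a fitted effect of over 35% in size.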 The method in brief: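 Kinetic fluorescence assay: 1nM USP1/UAF1, 15 min compound preincubation, then 150nM Ub-Rho; 480/540 nm.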
Assay [9] can be described thus: S16 Schwann cell viability assay (CellTiter-Glo assay) (AID 624031).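 Note: cellular ATP luminescence as a viability measure; plate controls were DMSO-treated cells for no effect and cell-free wells for full effect; nearly all actives have a fitted effect of over 70% in size.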 The method in brief:
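Luminescent ATP read-out (CellTiter-Glo) after 24 h compound exposure of native S16 rat Schwann cells at 37 °C. Signals were normalized between cell-free wells and DMSO-treated cells, set as 0% activity.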

Assay [10] can be described thus: S16 Schwann cell PMP22 intronic element firefly luciferase assay (AID 624032).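 Note: plate controls were DMSO for no effect and PTC124 positive control mean for full effect; nearly all actives have a fitted effect of over 30% in size.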 The method in brief:
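Rat S16 Schwann cells stably carrying firefly luciferase driven by a PMP22 intronic element, in 10% FBS, treated 24 h at 37 C. ONE-Glo luminescence normalized to PTC124 control and DMSO (0%); curves classed by r2, magnitude and activity.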

Assay [11] in a line: qHTS profiling for inhibitors of Plasmodium falciparum proliferation (AID 504749).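 For activity, negative = inhibition: 0% = DMSO vehicle and full inhibition = artemisinin control.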 For all read-outs here: nearly all actives have a fitted effect of over 60% in size. Note: potency is the fitted concentration of half-maximal effect. The settings on record: P. falciparum in erythrocytes, SYBR Green DNA, 72 h; for activity, negative = inhibition: at 12.8 µM (top of the series). The method in brief:
(§1)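 SYBR Green fluorescence (ex 485 nm, em 535 nm) reports parasite DNA after 72 h compound exposure of infected red cells at 0.3% parasitemia, 2.5% hematocrit; signal normalized to 0.29 uM artemisinin and vehicle wells.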

A further assay relates to 3D7. The description is as above. The settings on record: P. falciparum in erythrocytes, SYBR Green DNA, 72 h; series mostly up to 12.8 µM. The method in brief: as §1
A further assay concerns AS120. The description is as above. The settings on record: P. falciparum in erythrocytes, SYBR Green DNA, 72 h; series mostly up to 12.8 µM. The procedure, abridged:
as §1

The next assay has as its system ATS189. The description is as above. The settings on record: P. falciparum in erythrocytes, SYBR Green DNA, 72 h; series mostly up to 12.8 µM. The procedure, abridged:
as §1

The next assay relates to CP217. Described as above. The settings on record: P. falciparum in erythrocytes, SYBR Green DNA, 72 h; series mostly up to 12.8 µM. The method in brief: as §1
A further assay has as its system CP247. The assay is described as above. The settings on record: P. falciparum in erythrocytes, SYBR Green DNA, 72 h; series mostly up to 12.8 µM. The method in brief:
as §1

The next assay relates to CP250. The description is as above. The settings on record: P. falciparum in erythrocytes, SYBR Green DNA, 72 h; series mostly up to 12.8 µM. The procedure, abridged:
as §1

The next assay relates to SC27B. The assay is described as above. The conditions noted are these: P. falciparum in erythrocytes, SYBR Green DNA, 72 h; series mostly up to 12.8 µM. The procedure, abridged:
as §1

The mark [12] stands for this setting: measured here: cell count channel max response.
The mark [13] stands for this setting: measured here: lipid channel max response.

Chain of Ubiquitin carboxyl-terminal hydrolase 1 (Homo sapiens) (O94782 whole entry, looked up): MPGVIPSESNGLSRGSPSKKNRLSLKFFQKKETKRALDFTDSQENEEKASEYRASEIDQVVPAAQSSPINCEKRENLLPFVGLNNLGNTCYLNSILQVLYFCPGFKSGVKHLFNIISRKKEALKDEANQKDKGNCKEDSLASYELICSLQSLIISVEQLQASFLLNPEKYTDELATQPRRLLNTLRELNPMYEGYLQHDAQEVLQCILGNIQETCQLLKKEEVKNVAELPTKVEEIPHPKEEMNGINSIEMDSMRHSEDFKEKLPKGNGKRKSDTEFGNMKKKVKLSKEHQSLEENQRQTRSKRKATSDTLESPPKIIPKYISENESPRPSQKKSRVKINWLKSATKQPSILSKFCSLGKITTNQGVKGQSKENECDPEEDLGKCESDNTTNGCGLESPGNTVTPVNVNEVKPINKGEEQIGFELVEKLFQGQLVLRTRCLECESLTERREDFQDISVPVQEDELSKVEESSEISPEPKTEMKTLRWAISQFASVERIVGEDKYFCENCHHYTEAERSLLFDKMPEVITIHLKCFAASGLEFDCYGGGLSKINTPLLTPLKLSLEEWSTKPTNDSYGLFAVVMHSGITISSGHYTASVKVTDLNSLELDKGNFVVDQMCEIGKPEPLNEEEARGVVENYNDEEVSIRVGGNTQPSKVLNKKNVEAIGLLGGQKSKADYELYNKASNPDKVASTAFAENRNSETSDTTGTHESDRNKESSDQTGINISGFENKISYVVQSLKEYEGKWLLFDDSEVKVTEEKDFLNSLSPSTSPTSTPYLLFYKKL
Chain of Cytochrome P450 1A2 (Homo sapiens) (P05177 whole entry, looked up): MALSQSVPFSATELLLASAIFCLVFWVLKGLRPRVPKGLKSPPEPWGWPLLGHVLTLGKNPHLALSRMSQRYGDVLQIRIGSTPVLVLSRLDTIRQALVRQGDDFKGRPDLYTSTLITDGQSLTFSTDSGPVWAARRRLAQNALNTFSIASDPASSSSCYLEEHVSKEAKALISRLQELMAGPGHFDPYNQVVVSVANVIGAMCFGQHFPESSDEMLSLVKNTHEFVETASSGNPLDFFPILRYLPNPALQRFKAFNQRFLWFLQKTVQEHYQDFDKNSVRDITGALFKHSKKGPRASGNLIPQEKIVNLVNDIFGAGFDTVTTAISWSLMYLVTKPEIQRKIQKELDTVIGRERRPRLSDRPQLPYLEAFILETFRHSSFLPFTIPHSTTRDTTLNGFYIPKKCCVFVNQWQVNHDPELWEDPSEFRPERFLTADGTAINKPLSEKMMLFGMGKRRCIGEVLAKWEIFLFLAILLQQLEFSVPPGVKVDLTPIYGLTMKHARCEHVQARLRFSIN
Chain of 3',5'-cyclic-AMP phosphodiesterase 4B (Homo sapiens) (Q07343 whole entry, looked up): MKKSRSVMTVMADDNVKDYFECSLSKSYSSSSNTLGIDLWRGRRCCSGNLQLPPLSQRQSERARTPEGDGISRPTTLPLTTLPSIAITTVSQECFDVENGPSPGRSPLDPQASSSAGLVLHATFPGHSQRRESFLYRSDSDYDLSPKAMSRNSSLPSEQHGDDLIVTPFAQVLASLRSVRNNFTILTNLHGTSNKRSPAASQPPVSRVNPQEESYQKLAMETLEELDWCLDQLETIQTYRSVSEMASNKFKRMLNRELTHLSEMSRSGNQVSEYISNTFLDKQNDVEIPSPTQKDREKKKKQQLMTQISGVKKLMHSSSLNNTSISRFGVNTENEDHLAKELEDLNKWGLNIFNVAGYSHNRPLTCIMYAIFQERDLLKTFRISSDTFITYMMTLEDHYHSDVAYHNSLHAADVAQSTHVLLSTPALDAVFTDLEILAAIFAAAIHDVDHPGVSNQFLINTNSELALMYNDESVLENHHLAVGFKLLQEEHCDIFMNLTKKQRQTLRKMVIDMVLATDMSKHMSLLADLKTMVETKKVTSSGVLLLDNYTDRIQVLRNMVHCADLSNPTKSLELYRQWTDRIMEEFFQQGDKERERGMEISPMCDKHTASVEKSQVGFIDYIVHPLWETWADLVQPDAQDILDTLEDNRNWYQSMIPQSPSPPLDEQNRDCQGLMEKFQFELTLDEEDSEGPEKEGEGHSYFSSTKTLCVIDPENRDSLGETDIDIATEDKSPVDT

For `C=CC1=C(C(=O)O)N2C(=O)[C@@H](NC(=O)/C(=N\OCC(=O)O)c3csc(N)n3)[C@@H]2SC1`, the call in assay [1], in assay [4], in assay [6] and in assay [9] was inactive. In addition, the Potency entry (in [2]; in assay [5]; in assay [8]; in [10]; in the assay on 3D7; with AS120) was “inactive” each time. The Potency result in the assay with ATS189, in the assay on CP217, with CP247, in the assay with CP250 and with SC27B was “inactive” each time. In addition, the activity change, negative = inhibition was -1.88% (inactive) in assay [3] and 0.264% (inactive) in assay [7]. The max response in assay [7] (setting [12]) is 6.88%; in assay [7] (setting [13]) it was 9.17%. In addition, the activity, negative = inhibition in assay [11] (parasite line A) was -8.61% (inactive); in assay [11] (parasite line B), -5.96% (inactive).
Turning to `Cc1ccc(S(=O)(=O)NC(=O)NN2C[C@H]3CCC[C@@H]3C2)cc1`, the outcome in assay [1], in assay [4], in [6] and in assay [9] was inactive. Besides, the Potency entry (in assay [2]; in assay [5]; in assay [10]; in the assay on 3D7; in the assay on AS120; in the assay with ATS189) was “inactive” throughout. The Potency entry in the assay on CP217, with CP247, in the assay on CP250 and in the assay with SC27B was “inactive” each time. Further, the activity change, negative = inhibition was -2% (inactive) in assay [3] and 2.69% (inactive) in assay [7]. In addition, the results for the max response in assay [7] (setting [12]) and in [7] (setting [13]) were 5.52% and 8.97%, respectively. Moreover, the values for the activity, negative = inhibition in assay [11] (parasite line A) and in assay [11] (parasite line B) were -0.0473% (inactive) and 12.1% (inactive), respectively.
For the molecule `CO[C@]1(NC(=O)Cc2cccs2)C(=O)N2C(C(=O)O)=C(COC(N)=O)CS[C@H]21`, the molecule was classed as inactive in [1], in assay [4] and in assay [6]. For the same molecule, the Potency result in [2], in [5] and in assay [8] was “inactive” in each case. For the same molecule, the activity change, negative = inhibition is 3.7% (inactive) in assay [3] and 2.57% (inactive) in [7]. Moreover, the max response in [7] (setting [12]) was -2.6%; in assay [7] (setting [13]), 0.943%.
Turning to `CC1(C)O[C@H]2C[C@@H]3[C@H]4CCC5=CC(=O)CC[C@@]5(C)[C@]4(F)[C@@H](O)C[C@@]3(C)[C@@]2(C(=O)CCl)O1`, the molecule was called inactive in [1], in assay [4], in [6] and in assay [9]. In addition, the Potency result in assay [2], in [5] and in assay [10] was “inactive” throughout. Further, the values for the activity change, negative = inhibition in [3] and in [7] were 17.6% (inactive) and -3.97% (inactive), respectively. The max response in assay [7] (setting [12]) was -11.4%; in [7] (setting [13]), -17.1%. Moreover, the Potency is 1.58 µM (active) in assay [11] (parasite line B); 3.98 µM (active) with 3D7; 3.98 µM (active) in the assay on AS120; 3.55 µM (active) in the assay with ATS189; 2.24 µM (active) with CP217; 3.98 µM (active) in the assay on CP247. In the assay on CP250, the Potency was 3.98 µM (active).
Consider `C[C@H]1CC[C@]2(OC1)O[C@@H]1C[C@@H]3[C@@H]4CC[C@H]5C[C@@H](O)CC[C@]5(C)[C@@H]4CC(=O)[C@@]3(C)[C@H]1[C@@H]2C`, for which the molecule was called inactive in assay [1], in [4], in assay [6] and in [9]. In addition, the Potency result (in assay [2]; in assay [5]; in [8]; in assay [10]; in the assay on 3D7; in the assay with AS120) was “inactive” each time. In addition, the Potency result in the assay on ATS189, in the assay with CP217, in the assay with CP247, in the assay with CP250 and with SC27B was “inactive” in each case. Besides, the activity change, negative = inhibition is 0.559% (inactive) in assay [3] and -1.95% (inactive) in assay [7]. Also, the results for the max response in [7] (setting [12]) and in assay [7] (setting [13]) were -5.08% and -7.26%, respectively. Besides, the activity, negative = inhibition in [11] (parasite line A) is 11.1% (inactive); in assay [11] (parasite line B), 13.9% (inactive).
